Reference: the supplement of paper PMC3484114
± gives the standard deviation.

test system: OVCAR-3-derived ovarian cancer stem-like cells (spheroids); assay: cell growth relative to untreated control; higher = more growth (less inhibition); settings: 2.29 µM; 96 h
Outline: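 Viability of stem-like cells from OVCAR-3 spheroids was assessed with TOX8 resazurin fluorescence at ex 560/em 590 nm. The cells had been trypsin-dissociated, seeded at 50,000 cells/mL in stem cell medium in ultra-low attachment 96-well plates and preincubated 24 h, then treated with compounds at 2.29 uM for 96 h at 37°C, 5% CO2, in 4 replicate wells, with fluorescence read after 4 h. Results were converted to percent growth against untreated wells after blank subtraction and Grubbs outlier removal.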

Compound	cell growth [%]
CCOC(C)C(C=NNC(N)=S)=NNC(N)=S (stereo not given)	23 ± 5.7
Nc1ccc2c(c1)CN1C(=O)c3ccccc3C1=N2	72.9 ± 5.6
Cc1cc(NC(=O)NC(=O)c2ccccc2NC(=O)CN)ccc1Oc1ncc(Br)cn1	49.8 ± 9
COc1cc(OC)c2c(C)cc(=O)oc2c1	108 ± 32
O=C1C2=Nc3ccccc3C(O)N2c2ccccc21 (stereo not given)	91 ± 12
CC(/C=C/C(O)=C1/C(=O)CNC1=O)=C\[C@@H](C)[C@H]1O[C@]2(C)O[C@@H](C(=O)[C@@H]3O[C@@]32C)[C@@H]1C	60.3 ± 14
COC(=O)C1c2cc3c(c(O)c2C(OC2OC(C)C(OC)C(C)(OC)C2OC)CC1(C)O)C(=O)c1c(O)cc2c(c1C3=O)OC1OC2(C)C(O)C(N(C)C)C1O (stereo not given)	51.8 ± 47
COc1ccc2cc1Oc1ccc(cc1)CC1c3cc(c(OC)cc3CCN1C)Oc1c(OC)c(OC)cc3c1C(C2)N(C)CC3 (stereo not given)	88.5 ± 18
CN(CCc1ccccn1)c1ccc2c(c1)C(=O)c1ccccc1-2	103 ± 32
O=C1Cc2c(-c3ccccc3)cc(-c3cccc(Cl)c3)nc2-c2ccccc2N1	99.6 ± 21
COC1/C=C/OC2(C)Oc3c(C)c(O)c4c(c3C2=O)C(=O)C=C(NC(=O)/C(C)=C\C=C\C(C)C(OC=O)C(C)C(O)C(C)C(OC(C)=O)C1C)C4=O (stereo not given)	66.6 ± 67
O=C1c2ccccc2C(=O)c2c(NCCNCCO)ccc(O)c21	67.2 ± 44
CN(C)c1cccc(F)c1C(=O)NC(=O)Nc1ccc(Cl)cc1	102 ± 28
CCOC(=O)/N=C(\N)SCc1ccccc1	78.4 ± 11
CN(C)[C@H]1CCC2[C@@H]3CCC4C[C@@H](NC(=O)NC(Cc5ccccc5)c5nccs5)CC[C@]4(C)C3CC[C@@]21C (stereo not given in full)	76.9 ± 20
